Assay outcomes as filed in PubChem.
Only some compounds are listed: those with a hit (about 3.8% of all), similar ones and a draw of the others.
mIDH1 inhibitor: human IDH1 R132H inhibition; Potency, µM (titrated, usually from 76.6 µM), usual class: inhibitors; O75874; IDH1-R132H enzyme, NADPH consumption, diaphorase/resazurin fluorescence; 390,000 compounds, 0.093% hits; AID 602179; also: nearly all actives have a fitted effect of over 65% in size
Target sequence (O75874 whole entry R132H, stated change not applied): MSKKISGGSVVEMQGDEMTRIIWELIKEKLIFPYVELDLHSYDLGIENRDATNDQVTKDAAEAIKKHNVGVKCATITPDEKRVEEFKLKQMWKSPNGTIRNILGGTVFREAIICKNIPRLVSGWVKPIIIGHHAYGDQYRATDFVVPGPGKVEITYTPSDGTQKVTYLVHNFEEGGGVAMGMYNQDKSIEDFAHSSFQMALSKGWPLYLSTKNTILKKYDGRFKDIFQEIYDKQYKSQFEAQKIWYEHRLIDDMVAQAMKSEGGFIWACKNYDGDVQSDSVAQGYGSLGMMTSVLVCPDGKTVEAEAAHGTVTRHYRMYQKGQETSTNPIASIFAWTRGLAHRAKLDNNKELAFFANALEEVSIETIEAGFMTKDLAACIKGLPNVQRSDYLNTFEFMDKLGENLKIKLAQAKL
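IDH1-R132H (0.5 ug/mL dispensed) in pH 7.5 Tris buffer was preincubated 30 min with compound, then given a substrate mix of 0.016 mM NADPH and 2 mM alpha-KG for 80 min at room temperature; remaining NADPH was read by diaphorase/resazurin fluorescence.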
ELG1 repair inh: inhibitors of ELG1-dependent DNA repair in HEK293T cells; HEK293T ELG1-luciferase reporter, luminescence, 16 h; DNA damage induced by 5-fluorouridine; Potency, µM (top dose mostly 46.1 µM), most hits filed as inhibitors; 330,000 compounds, 2.3% hits; also: nearly all actives have a fitted effect of over 55% in size
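In this reporter screen, reduction of luminescence relative to DMSO vehicle indicated activity. Compounds and 5-fluorouridine were added together to 2,000 cells per well, incubated for 16 hr at 37 °C, then developed with ONE-Glo.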
A549 tox: counter-screen for Nrf2 inhibitors: cytotoxicity in A549 cells; AID 504648; 390,000 compounds, 0.16% hits; Potency, µM (top dose mostly 46 µM), most hits filed as inhibitors; A549 ARE-Fluc cells, CellTiter-Fluor viability, 18-24 h
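Cytotoxicity counterscreen: CellTiter-Fluor fluorescence was measured in A549 ARE_Fluc cells after 18-24 h of compound exposure in a concentration series. The subsequent BugLite luminescent read reports ARE-luciferase activity.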
Nrf2 ARE act: Nrf2 pathway activation | AREc32 ARE-luciferase reporter (MCF7-derived line), luminescence, 24 h | Potency, µM (titrated, usually from 46.1 µM), actives largely listed as activators | 410,000 compounds, 0.31% hits; also: nearly all actives have a fitted effect of over 65% in size
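Luciferase luminescence (Steady-Glo, 30 min at room temperature) served as the read-out of ARE activation in AREc32 cells treated with compounds for 24 hr at 37 deg C.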
Nrf2 inh: Nrf2 pathway inhibition; A549 ARE-Fluc reporter, luciferase luminescence, 18-24 h; Potency, µM (top dose mostly 46 µM), actives largely listed as inhibitors; 360,000 compounds, 2.1% hits; AID 504444; also: nearly all actives have a fitted effect of over 60% in size
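Cells were seeded and rested 2 h, then exposed to compounds for 18-24 h. CellTiter-Fluor was read first as a viability measure. BugLite was added 15 min before the final luminescent read of ARE-luciferase activity in A549 cells.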
Hits are given with their value; - = inactive; ? = inconclusive; . = no result given. Calls follow the shape of the dose curve; as a rule, active = well fitted curve in the direction sought with a large enough effect; inconclusive = small, poorly fitted or top-dose-only effect, or another doubt; inactive = no such curve, though single readings can be large; an effect the other way counts as inactive or inconclusive.

SMILES | mIDH1 inhibitor | ELG1 repair inh | A549 tox | Nrf2 ARE act | Nrf2 inh
CC(C)Oc1ncnc2c1[nH]c1ccccc12 | - | ? | - | - | 8.2µM
CNc1nc(-c2ccccc2)c(-c2ccccc2)s1 | . | . | - | . | ?
COc1ccccc1N=c1oc2cc(O)ccc2cc1C(N)=O | - | ? | - | - | ?
O=C(CC1N=C2c3ccccc3N=C(SCC(=O)Nc3cccc(C(F)(F)F)c3)N2C1=O)NCc1cccs1 (stereo not given) | - | . | - | - | ?
O=C(Nc1ccccn1)c1ccc2ccccc2n1 | - | ? | - | 3.2µM | ?
CCCn1c(=O)n(C)c(=O)c2c(SCC(=O)Nc3cc(C)on3)nc(C(C)(C)C)nc21 | ? | 8.2µM | ? | - | ?
CCOC(=O)c1[nH]c(C)c(CCC(=O)Nc2ccccc2OCC)c1C | - | . | - | - | .
Cc1ccc(NC(=O)c2ccccc2F)cc1S(=O)(=O)N1CCCCCC1 | - | ? | - | - | 16µM
Cc1ccc(/C=C2\SC(=S)N(CCCC(=O)NNC(=O)c3ccccc3O)C2=O)cc1 | - | ? | - | - | 10µM
CC1=C(C(=O)Nc2ccccc2)C(c2ccc(C)o2)n2c(s/c(=C/c3ccccc3)c2=O)=N1 (stereo not given) | - | 20.6µM | - | - | -
CC(=O)Nc1ccn(C2CC3OCC(NC(=O)C(Cc4ccccc4)NC(=O)OC(C)(C)C)C3O2)c(=O)n1 (stereo not given) | . | . | - | . | -
COc1ccc(-c2noc(-c3ccccc3C(=O)NCc3ccco3)n2)cc1OC | - | 8.2µM | - | - | -
CC(=O)c1c(C)[nH]c(C(=O)CSc2nc3ccc(C)cc3[nH]2)c1C | - | 12µM | - | - | ?
O=C(Nc1ccc(OC(F)F)cc1)Nc1cccc(C(F)(F)F)c1 | - | - | ? | - | 21µM
O=C(O)c1cccc2c1C(=O)c1ccccc1C2=O | - | - | - | - | -
COc1ccc2ncc(S(=O)(=O)c3ccccc3)c(N3CCN(c4ccccc4)CC3)c2c1 | - | 16µM | - | - | -
CC1CC=CC2C1C(=O)N(Cc1ccccc1)C2c1ccc(F)c(/C=C/c2ccccc2)c1 (stereo not given) | . | . | - | . | -
N#Cc1ccc(N2CCN(S(=O)(=O)c3ccc4c(c3)CC(=O)N4)CC2)cc1 | . | . | - | . | -
CCn1c(SCC(=O)Nc2cccc(C)c2)nc2nc3c(cc2c1=O)COC(C)(C)C3 | - | 18µM | - | - | ?
Cc1nn2c3ccccc3nc2c2ccccc12 | - | ? | - | 7.9µM | -
COc1cccc(-c2csc(N3CCN(CC(=O)NNC(=O)c4ccc(Cl)cc4)CC3)n2)c1 | - | ? | ? | - | ?
CCCCOc1ccc(C(=O)N(Cc2ccc(C(C)C)cc2)C2CCS(=O)(=O)C2)cc1 (stereo not given) | - | . | - | - | ?
CC(C)c1cccc(C(C)C)c1NC(=O)c1ccc(-c2cc(Cl)ccc2Cl)o1 | . | . | . | - | .
COc1ccc(C(=O)NCCn2cc(SCC(=O)Nc3ccc(C)cc3)c3ccccc32)cc1 | - | . | - | - | .
Cc1cccc2sc(NC(=O)Cn3c(C)csc3=O)nc12 | - | - | - | - | ?
SMILES | mIDH1 inhibitor | ELG1 repair inh | A549 tox | Nrf2 ARE act | Nrf2 inh
Cc1ccc(NC(=O)COC(=O)c2cccc3c2C(=O)c2ccccc2C3=O)c(C)c1 | - | 10µM | - | - | ?
COc1ccc(C(=O)NCC2(c3ccc(OC)c(OC)c3)CCCC2)cc1OC | - | . | . | - | .
CCOC(=O)c1c(C)oc2nc(C)nc(N3CCN(c4ccccc4)CC3)c12 | - | . | - | - | 23.1µM
Cc1ccc2c(CN3CCCCC3)cc(=O)oc2c1C | - | ? | - | - | -
CC(C)CCN1C(=O)c2ccccc2CC1(C)C(=O)NC1CCC(C)CC1 (stereo not given) | . | . | - | - | -
CN(C)c1ccc(CNS(=O)(=O)c2csc(C(N)=O)c2)cc1 | - | - | - | - | ?
Cc1cccc(N=Nc2cn[nH]c2-c2ccco2)c1 | - | ? | - | ? | -
Cc1cc(NC(=O)c2cc(-c3ccncc3)nc3c(C)cccc23)no1 | - | 9.2µM | - | - | -
Cc1cccnc1CCNC(=O)c1ccc(OC2CCN(Cc3ccccn3)CC2)cc1 | - | ? | - | - | -
